High-throughput results (PubChem)
CtBP-E1A inh = blocks the CtBP interaction with E1A | AlphaScreen GST-E1A/His-CtBP binding, 1536-well; hits give low values | activity change, % (test concentration not listed) | 340,000 tested, 0.49% active; in the data active = activity change below about -65%; inconclusive = mostly about -30% to -63%; note: % is set by controls: 0 for no effect and ±100 for the full control effect
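In 5 uL wells, 23 nL compound meets equimolar GST-E1A and His-CtBP (5X stock 125 nM each) for 2 h, 37 °C. Beads (5X, 50 ug/mL) then 1 h, 37 °C, dark.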
ATXN2 expr inh = ATXN2 expression inhibition; Potency, µM (doses to about 57 µM), for the others: at the highest dose activity change, negative = inhibition, hits mostly inhibitors; HEK-293 ATXN2-luciferase reporter, luminescence, 24 h; 360,000 tested, 0.72% active; note: potency is the fitted concentration of half-maximal effect; % is set by controls: 0 for no effect and ±100 for the full control effect; nearly all actives have a fitted effect of over 55% in size
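ATXN2-luciferase reporter cells (luciferase flanked by upstream and downstream ATXN2 gene portions) were treated 24 h at 37 °C with compounds at up to 57 uM. SteadyGlo luminescence gave expression; GF-AFC fluorescence gave viability.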
Six1-Eya2 inh = inhibitors of human Six1/Eya2 interaction; Q15475+O00167; AlphaScreen GST-Six1/His-Eya2 binding, biochemical; hits give low values; activity change, % (no concentration beside the values); 360,000 tested, 0.56% active; in the data active = activity change below about -65%; inconclusive = mostly about -30% to -63%; note: % is set by controls: 0 for no effect and ±100 for the full control effect
Target sequence (O00167 whole entry, looked up): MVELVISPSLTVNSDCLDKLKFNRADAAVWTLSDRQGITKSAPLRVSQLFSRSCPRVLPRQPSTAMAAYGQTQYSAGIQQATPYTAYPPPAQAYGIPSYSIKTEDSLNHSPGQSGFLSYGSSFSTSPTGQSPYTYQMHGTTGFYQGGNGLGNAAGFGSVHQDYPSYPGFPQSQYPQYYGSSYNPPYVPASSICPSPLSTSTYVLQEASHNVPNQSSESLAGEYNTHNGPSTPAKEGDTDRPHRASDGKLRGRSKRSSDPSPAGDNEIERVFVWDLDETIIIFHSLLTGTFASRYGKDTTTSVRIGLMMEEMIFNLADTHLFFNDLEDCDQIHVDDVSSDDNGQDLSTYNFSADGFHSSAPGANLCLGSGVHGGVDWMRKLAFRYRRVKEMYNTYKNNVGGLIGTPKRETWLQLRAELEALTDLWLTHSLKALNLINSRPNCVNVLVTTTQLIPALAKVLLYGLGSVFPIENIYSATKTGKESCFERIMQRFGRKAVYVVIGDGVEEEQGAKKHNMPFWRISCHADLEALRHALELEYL
Target sequence (Q15475 whole entry, looked up): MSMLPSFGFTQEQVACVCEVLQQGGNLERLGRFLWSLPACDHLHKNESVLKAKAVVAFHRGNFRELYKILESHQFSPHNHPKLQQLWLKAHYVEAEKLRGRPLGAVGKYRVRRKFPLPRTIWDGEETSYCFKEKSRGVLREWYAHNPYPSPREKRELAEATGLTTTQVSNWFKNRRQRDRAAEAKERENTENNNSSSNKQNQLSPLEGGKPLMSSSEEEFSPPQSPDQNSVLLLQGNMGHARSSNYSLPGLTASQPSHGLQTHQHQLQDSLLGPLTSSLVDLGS
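AlphaScreen luminescence read after one hour at 37 °C in darkness. Pin-transferred compounds met GST-Six1 and His-Eya2 protein (5X stock 250 nM/500 nM) plus glutathione donor and Ni-chelate acceptor beads (5X, 50 ug/mL).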
TGFb SMAD3 inh = blocks TGF-b signaling | AID 588855 | Potency, µM (top dose mostly 46.1 µM), without a hit: top-dose activity, negative = inhibition, usual class: inhibitors | HepG2 CAGA-GFP TGF-b/SMAD3 reporter, GFP fluorescence, 18 h; TGF-beta stimulated, 500 pg/mL final | 410,000 tested, 1.2% active; note: potency is the fitted concentration of half-maximal effect; % is set by controls: 0 for no effect and ±100 for the full control effect; nearly all actives have a fitted effect of over 65% in size
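Inhibition was scored as loss of TGF-beta-induced (500 pg/mL final, 18 hours, 37 degrees C) GFP in HEPG2 cells carrying a CAGA-GFP reporter, in DMEM with 1% FBS. Well GFP was summed per cell; Activity was normalised to unstimulated and stimulated DMSO wells, then concentration-response fitting.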
ATXN viability = reduces viability in counter-screen for ATXN expression inhibitors; S2 cells (HEK-293 line with an ATXN2-luciferase reporter) viability, CellTiter-Fluor protease fluorescence, 24 h; Potency, µM (top dose mostly 56.7 µM), usual class: cytotoxic; 400,000 tested, 0.49% active; note: potency is the fitted concentration of half-maximal effect; nearly all actives have a fitted effect of over 40% in size
HepG2 tox = kills HepG2 cells in TGF-b inhibitor counter-screen; HepG2 CAGA-GFP viability, ATP luminescence, 18 h; Potency, µM (top dose mostly 46.1 µM), inactives show at the top dose activity change, negative = cytotoxicity, most hits filed as cytotoxic; 410,000 tested, 0.76% active; AID 588856; note: potency is the fitted concentration of half-maximal effect
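HepG2 CAGA-GFP cells (1000/well, DMEM with 1% FBS) received compound, then TGF-beta at 500 pg/mL final, and were incubated 18 hours at 37 degrees C. Viability was read by CellTiter-Glo luminescence. Media-only wells were set as complete cell-killing and DMSO as no toxicity.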
* marks the source's active call; other numbers are inactive results; i = inactive; ? = inconclusive; nt = no result shown; ! = not active in a repeat; [ ] = another dose, or the depositor's remark. Compounds with a hit are over-represented: about 2.8% of the library has one in this group of screens. Unless noted, calls come from the whole dose curve; as a rule, active = well fitted curve in the direction sought with a large enough effect; inconclusive = small, poorly fitted or top-dose-only effect, or another doubt; inactive = no such curve, though single readings can be large; an effect the other way counts as inactive or inconclusive.

SMILES	CtBP-E1A inh	ATXN2 expr inh	Six1-Eya2 inh	TGFb SMAD3 inh	ATXN viability	HepG2 tox
CCN1CCN(c2ncc3c(n2)CCN(Cc2sccc2C)C3)CC1	nt	5.1%	nt	-1.4%	i	-5.6%
Cc1cccc(NC(=S)c2nc3ccccc3s2)c1	-80.7*	93.1%	-75.4*	1.3%	i	-10.3%
S=c1nc(-c2ccccn2)c(-c2ccccn2)n[nH]1	-88.8*	0.1%	-83.2*	-1.5%	i	-11.8%
COc1ccc(CN2[C@@H](CC(C)=O)c3ccc(/C=C/C(C)=O)cc3S2(=O)=O)cc1	0.0	?	0.1	?	?	11.2µM*!
Cc1ccc(S(=O)(=O)N2CCOCC2)cc1C(=O)Nc1nc(-c2cccnc2)cs1	7.2	0.5%	0.0	1.1%	i	3.8%
Cc1ccc2cc3c(N)nn(C(=O)c4cccc(F)c4)c3nc2c1	nt	nt	nt	?	nt	0.1%
O=C(Nc1nc(-c2ccc(S(=O)(=O)N3CCCC3)cc2)cs1)c1cccs1	-75.4*	?	-73.3*	0.0%	?	-30.3%
COc1ccc(C(C(=O)NC2CCCCC2)N(C(=O)CCl)c2ccc(Cl)cc2)cc1 (configuration not stated)	14.0	3.55µM*	-1.8	-28.4%	3.16µM*	-63.0%
CN=c1scc(-c2ccco2)n1/N=C/c1ccc(O)c(O)c1	nt	51.9%	?	-10.1%	i	-22.7%
COc1ccccc1-c1nc(SCc2ccccn2)n[nH]1	1.5	58.0%	1.0	-0.4%	i	12.6µM*
COc1ccccc1-c1cnc2c(Nc3cccc(OC(F)(F)C(F)F)c3)nccn12	-4.6	-22.4%	-6.1	?	?	-36.4%
CC(=O)OC1C(C)OC(Oc2c(-c3ccc(O)cc3)oc3cc(O)cc(O)c3c2=O)C(O)C1OC(C)=O (configuration not stated)	nt	0.8%	nt	nt	nt	nt
CCCC[C@@H](CNC)NC[C@H](NCCCCC1CCCCC1)C(C)C	0.0	25.1µM*	-2.0	?	?	-99.3%
CCOc1ccccc1NC(=O)CCCc1nc2ccccc2c(=O)[nH]1	-4.3	20µM*	-1.6	-10.1%	i	-47.4%
CC(=O)N1CCc2nc3sc(C(=O)c4ccc(F)cc4)c(N)c3c(C(F)(F)F)c2C1	nt	nt	nt	50.3%	nt	-14.2%
COc1cccc(-n2c(SC)nnc2C2CCN(Cc3cccc(OC)c3O)CC2)c1	nt	nt	nt	nt	i	nt
Cc1ccc2[nH]c3c(c2c1)CCCC3NC(=O)CCl (configuration not stated)	1.2	?	-2.4	?	?	17.8µM*
CCCC(=O)Nc1ccc(O)c(C(C)=O)c1	nt	8.3%	nt	nt	i	nt
CCn1c(C)nc2cc(C(=O)N/N=C/c3ccc(O)c(O)c3O)ccc21	-92.6*	-22.7%[11.3 µM]	-89.7*	-13.9%	i	-15.8%
O=C(CCl)N(c1ccccc1)C1CCS(=O)(=O)C1 (configuration not stated)	0.8	?	1.3	?	nt	12.6µM*
COC1[C@@H](O[C@@H]2O[C@H](C)[C@@H](O[C@H]3C[C@@](C)(O)[C@H](OC(=O)CC(C)C)[C@H](C)O3)[C@H](N(C)C)[C@H]2O)[C@@H](CC=O)C[C@@H](C)[C@@H](O)/C=C/C=C/C[C@@H](C)OC(=O)C[C@H]1OC(C)=O (some centres not stated)	nt	nt	nt	nt	i	nt
COc1ccc(Cl)cc1NC(=O)C1CC(=O)N(C2CCCCC2)C1 (configuration not stated)	-2.9	3.3%	-1.0	-4.7%	i	-5.7%
CSc1ccc(-c2ccc3c(c2)CC(CNC(=O)Cn2nc(C)nc2C)O3)cc1 (configuration not stated)	nt	nt	nt	nt	i	nt
Oc1ccc(N=Nc2ccccc2-c2nn[nH]n2)c(O)c1	nt	nt	-85.5*	2.5%	?	14.3%
CCOc1cc(C=C(C(=O)OC)C(=O)OC)ccc1OCc1ccc([N+](=O)[O-])cc1	-9.9	31.6µM*	-1.1	12.6µM*	?	-52.1%
SMILES	CtBP-E1A inh	ATXN2 expr inh	Six1-Eya2 inh	TGFb SMAD3 inh	ATXN viability	HepG2 tox
COc1ccccc1-c1cc(C(F)(F)F)nc(S(=O)(=O)CCCC(=O)Nc2ccc(F)c(Cl)c2)n1	nt	1.4%	nt	0.3%	i	-4.2%
COc1ccc(OC)c(CN2CCCC(c3nc(-c4ccncc4)ncc3-c3ccccc3C)C2)c1 (configuration not stated)	nt	nt	nt	nt	i	nt
Cn1c(-n2cccc2)c(-c2c(-c3ccc(F)cc3)[nH]c3c2c(=O)[nH]c(=O)n3C)c(=O)[nH]c1=O	nt	nt	nt	-1.1%	nt	-1.4%
CCOC(=O)C(=CNc1cc(C)nn1-c1ccc(C)cc1)C(=O)OCC	7.9	-20.5%	1.4	-25.3%	?	-25.4%
CCOc1ccccc1N(C)C(=O)c1cc2c(=O)n(CC)c3ccccc3c2s1	0.0	nt	-24.3	?	nt	11.2µM*
NC(CCc1ccccc1)c1csc(Nc2ccc(C(=O)c3ccccc3)cc2)n1 (configuration not stated)	7.5	?	10.3	?	?	15.8µM*
O=C(O)c1ccc(COc2ccccc2Cl)cc1	1.9	7.8%	2.0	1.9%	i	-4.7%
O=C(CCl)NCCCCCCCCCNC(=O)CCl	7.0	-38.2%	-5.9	?	10µM*	-40.4%
Cc1cccc2cccnc12	4.3	1.0%	6.9	-14.6%	i	-20.2%
C=CS(=O)(=O)O	nt	nt	nt	nt	i	nt
COc1ccc2nc(NC(=O)CN3C(=O)NC4(CCCC4)C3=O)sc2c1	1.3	22.5%	-2.2	-21.3%	?	-26.8%
CCN(CC)S(=O)(=O)c1ccc(C(=O)Nc2nc3c(Cl)cc(Cl)cc3s2)cc1	nt	-15.0%	nt	?	i	-23.1%
COc1ccc(-c2n[nH]c(C)c2-c2cnn(-c3ccccc3)c2)c(O)c1	-7.8	-3.6%	-12.5	12.6µM*	i	-47.8%
COc1cc(C2(c3ccc(O)c(OC)c3)C(=O)Nc3c(Br)cc(Br)cc32)ccc1O	nt	nt	-2.2	25.1µM*	?	-95.0%
CCCCCc1cc(=O)oc2c(C(CCN3CCN(c4ccccc4)CC3)c3ccc(N(C)C)cc3)c(OC)cc(OC)c12 (configuration not stated)	-28.4	-8.8%	-66.2*	-0.9%	?	-1.0%
O=C(NC(c1ccc(F)cc1)c1ccc2ccccc2n1)C1CCN(CCOc2ccc(Cl)cc2)CC1 (configuration not stated)	-16.3	?	-28.6	15.8µM*	14.1µM*	-93.7%
COc1ccc(CNC(=O)c2cnn(-c3ncc4c(n3)-c3ccccc3CC4)c2C)cc1OC	nt	nt	nt	nt	i	nt
